The record followed here is PubChem BioAssay (NCATS).

A short description of assay [1]: qHTS for Inhibitors of Ubiquitin-specific Protease USP2a Using CHOP2 as the Reporter: K633 Counterscreen (AID 652168). Further: series mostly up to about 57 µM. The procedure, abridged:
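Cell-free interference counterscreen without USP2a: compounds pinned into enzyme-free buffer (20 mM Tris pH 8, 2 mM beta-mercaptoethanol, 0.05% Chaps), then DiUb K48-4IQF substrate added (100 nM stock); fluorescence read kinetically, Ex 525/Em 598.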
For orientation: Quantitative high-throughput screening tests each substance at several concentrations.

The nature of assay [2]: qHTS for Inhibitors of Ubiquitin-specific Protease USP2a Using CHOP2 as the Reporter: Cytotox Assay (AID 652170). Further: nearly all actives have a fitted effect of over 70% in size. Further: potency means the concentration at half of the fitted maximal effect. The procedure, abridged:
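HCT116 human colon cancer cells, 600 per well in DMEM with 10% FBS, exposed to compounds for 72 hr at 37 deg C. ATP measured by CellTiter-Glo luminescence, normalized to DMSO cells and no-cell background.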

Assay [3] has as its target Ubiquitin carboxyl-terminal hydrolase 2 (Homo sapiens) (UniProt O75604). The assay can be described thus: qHTS for Inhibitors of Ubiquitin-specific Protease USP2a Using CHOP2 as the Reporter: K484 Substrate (AID 652173).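 Further: cleavage of internally quenched K48 di-ubiquitin substrate measured as rising fluorescence over time; nearly all actives have a fitted effect of over 70% in size.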 Further: potency means the concentration at half of the fitted maximal effect. The procedure, abridged:
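USP2 (dispensed at 5 nM) was pinned with compounds, then DiUb K48 internally quenched fluorescent substrate (dispensed at 100 nM) was added. The buffer was 20 mM Tris pH 8, 2 mM beta-mercaptoethanol and 0.05% CHAPS. Cleavage was read kinetically as rising fluorescence, Ex 525/Em 598.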

Assay [4] concerns the target Calcium and integrin-binding protein 1 (Homo sapiens) (UniProt Q99828). The assay can be described thus: Primary qHTS for Identification of Calcium Integrin Binding Protein 1 (CIB1) Competitor (AID 1508620).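 Further: GST tagged CIB1 binding a fluorescein labelled alphaIIb integrin peptide tracer; top concentration of the series differs between compounds.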 The procedure, abridged:
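CIB1-GST (1 uM final) and compound incubated 15 min at room temperature before adding FITC-alphaIIb peptide tracer (100 nM final). Competition for binding read by fluorescence polarization (ex 480, em 540) after another 15 min at room temperature.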

Structures are written as SMILES. Results filed as inconclusive are left out. Activity calls are given as the source filed them. The call rests on the fitted dose curve; in most records, active means well fitted curve in the direction sought with a large enough effect; inconclusive means small, poorly fitted or top-dose-only effect, or another doubt; inactive means no such curve, though single readings can be large; an effect the other way counts as inactive or inconclusive.

Ubiquitin carboxyl-terminal hydrolase 2 (Homo sapiens), sequence (O75604 whole entry, looked up): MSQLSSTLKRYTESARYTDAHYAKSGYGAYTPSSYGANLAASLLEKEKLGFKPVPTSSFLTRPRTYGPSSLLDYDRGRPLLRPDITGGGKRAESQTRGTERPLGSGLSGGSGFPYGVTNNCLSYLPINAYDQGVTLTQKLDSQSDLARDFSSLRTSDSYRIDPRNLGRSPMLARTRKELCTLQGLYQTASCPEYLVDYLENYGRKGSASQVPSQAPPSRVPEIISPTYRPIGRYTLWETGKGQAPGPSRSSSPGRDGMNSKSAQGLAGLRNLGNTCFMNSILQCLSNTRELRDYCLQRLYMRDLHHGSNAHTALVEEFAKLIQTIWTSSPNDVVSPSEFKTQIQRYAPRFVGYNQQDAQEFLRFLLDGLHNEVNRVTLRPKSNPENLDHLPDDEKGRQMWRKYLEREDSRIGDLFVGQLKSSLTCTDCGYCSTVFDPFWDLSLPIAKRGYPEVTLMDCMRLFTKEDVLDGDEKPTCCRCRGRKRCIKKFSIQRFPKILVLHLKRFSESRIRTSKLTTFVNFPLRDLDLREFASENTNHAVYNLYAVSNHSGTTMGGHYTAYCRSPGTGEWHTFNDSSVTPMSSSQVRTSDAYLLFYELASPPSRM
Calcium and integrin-binding protein 1 (Homo sapiens), sequence (Q99828 whole entry, looked up): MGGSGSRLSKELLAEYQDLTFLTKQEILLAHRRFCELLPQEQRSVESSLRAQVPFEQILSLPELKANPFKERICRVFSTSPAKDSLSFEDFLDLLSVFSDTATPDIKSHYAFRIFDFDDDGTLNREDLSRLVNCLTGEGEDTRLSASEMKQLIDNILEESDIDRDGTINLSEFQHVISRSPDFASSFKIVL

On to `O=C(O)c1cccc(S(=O)(=O)Nc2nccs2)c1`, for which, in assay [1], the call was inactive. Besides, the Potency result in assay [2], in assay [3] and in assay [4] was “inactive” throughout.
`O=c1[nH]c(CN2CCOCC2)nc2sc3c(c12)CCCC3`: in assay [1], the outcome was inactive. The Potency result in assay [3] and in assay [4] was “inactive” in each case.
As to `O=S(=O)(Nc1nc(CN2CCOCC2)nc2sc3c(c12)CCC3)c1ccc2c(c1)OCCO2`, the result in assay [1] was inactive. Moreover, the Potency entry in assay [2], in assay [3] and in assay [4] was “inactive” each time.
As for `COc1ccc(NS(=O)(=O)c2ccc(C)cc2)cc1C(=O)Nc1nc(-c2ccccc2)cs1`, the Potency entry in assay [2] and in assay [4] was “inactive” in each case. Besides, in assay [3], the Potency is 3.43 µM (active).
Take `Cc1ccc(S(=O)(=O)Nc2ccncc2C(=O)Nc2nc(-c3ccccc3)cs2)cc1`: the molecule was classed as inactive in assay [1]. In assay [3], the Potency is 4.85 µM (active). Moreover, the Potency entry in assay [4] is “inactive”.
Consider `Cc1ccc(-c2cc(C(=O)Nc3nc4ccccc4s3)c3ccccc3n2)cc1C`, for which the Potency entry in assay [2] and in assay [4] was “inactive” in each case. For the same molecule, the Potency in assay [3] was 21.7 µM (active).
Take `Cc1ccc(S(=O)(=O)Nc2cc(C(=O)Nc3nc(-c4ccccc4)cs3)ccn2)cc1`: the Potency entry in assay [2] and in assay [4] was “inactive” each time. In addition, the Potency in assay [3] was 6.85 µM (active).
For the molecule `Cc1ccc(S(=O)(=O)Nc2ccccc2C(=O)Nc2nc(-c3ccccc3)co2)cc1`, the Potency in assay [2] was 5.9 µM (active); in assay [3] it was 2.73 µM (active). Also, the Potency entry in assay [4] was “inactive”.
In the case of `COc1cccc(NS(=O)(=O)c2ccc(C)cc2)c1C(=O)Nc1nc(-c2ccccc2)cs1`, the Potency result in assay [2] and in assay [4] was “inactive” each time. The Potency in assay [3] was 4.32 µM (active).
Take `Cc1ccc(-c2cc(C(=O)Nc3ccn[nH]3)c3ccccc3n2)cc1C`: the Potency entry in assay [2] and in assay [4] was “inactive” in each case. The Potency in assay [3] is 27.3 µM (active).
With `Cc1ccc(S(=O)(=O)n2cc(C(=O)Nc3ccc(-c4ccccc4)cc3)c3ccccc32)cc1`, in assay [1], the molecule was called inactive. Moreover, the Potency in assay [3] was 21.7 µM (active). The Potency result in assay [4] is “inactive”.
`Cc1ccc(S(=O)(=O)Nc2ccccc2C(=O)Nc2ncc(-c3ccccc3)s2)cc1`: the Potency in assay [2] is 18.7 µM (active); in assay [3] it was 1.93 µM (active). For the same molecule, the Potency result in assay [4] was “inactive”.
Consider `Cc1ccc(S(=O)(=O)Nc2cc(F)ccc2C(=O)Nc2nc(-c3ccccc3)cs2)cc1`, for which the result in assay [1] was inactive. Moreover, the Potency in assay [3] was 0.769 µM (active). The Potency result in assay [4] is “inactive”.
In the case of `COc1ccccc1C(=O)Nc1nc(-c2ccccc2)cs1`, the Potency result in assay [2] and in assay [4] was “inactive” in each case. Also, the Potency in assay [3] was 10.9 µM (active).
For the molecule `COC(=O)c1ccccc1C(=O)Nc1nc(-c2ccccc2)cs1`, the Potency entry in assay [2] and in assay [4] was “inactive” in each case. Moreover, the Potency in assay [3] was 30.6 µM (active).
`COc1ccc(NS(=O)(=O)c2ccc(C)cc2)c(C(=O)Nc2nc(-c3ccccc3)cs2)c1`: in assay [1], the molecule was classed as inactive. Moreover, the Potency in assay [3] was 2.73 µM (active). For the same molecule, in assay [4], the Potency result is “inactive”.
Regarding `Cc1ccc(-c2cc(C(=O)Nc3ccccc3C)c3ccccc3n2)cc1C`, the Potency entry in assay [2] and in assay [4] was “inactive” in each case. In addition, the Potency in assay [3] was 21.7 µM (active).
On to `CCOC(=O)C1CCC(C(=O)Nc2ccc([S+](=O)([O-])Nc3nccs3)cc2)CC1` (stereo not drawn), for which, in assay [1], the molecule was called inactive. Moreover, the Potency result in assay [3] and in assay [4] was “inactive” each time.
Turning to `Cc1ccc(S(=O)(=O)Nc2ccccc2C(=O)Nc2nccs2)cc1`, the outcome in assay [1] was inactive. The Potency in assay [3] is 24.3 µM (active). The Potency entry in assay [4] was “inactive”.
Regarding `COc1cc(Cl)ccc1C(=O)Nc1nc(-c2ccccc2)cs1`, the Potency result in assay [2] and in assay [4] was “inactive” throughout. The Potency in assay [3] was 13.7 µM (active).
For the molecule `Cc1ccc(-c2cc(C(=O)NCc3ccccc3)c3ccccc3n2)cc1C`, the Potency entry in assay [2] and in assay [4] was “inactive” each time. The Potency in assay [3] is 13.7 µM (active).
With `O=C(Nc1ccc([S+](=O)([O-])Nc2nccs2)cc1)c1ccccn1`, the molecule was classed as inactive in assay [1]. Moreover, the Potency result in assay [3] and in assay [4] was “inactive” each time.
As for `O=c1[nH]c(CN2CCOCC2)nc2sc3c(c12)CCC3`, the molecule was called inactive in assay [1]. Moreover, the Potency result in assay [3] and in assay [4] was “inactive” throughout.
Regarding `Cc1ccc(S(=O)(=O)Nc2cc(Br)ccc2C(=O)Nc2nc(-c3ccccc3)cs2)cc1`, the outcome in assay [1] was inactive. Further, the Potency in assay [3] was 1.09 µM (active). Besides, in assay [4], the Potency result was “inactive”.
In the case of `Cc1ccc(S(=O)(=O)Nc2ccccc2C(=O)Nc2ccc(-c3ccccc3)cc2)cc1`, the Potency in assay [2] is 13.2 µM (active); in assay [3], 2.43 µM (active). In assay [4], the Potency result is “inactive”.
As for `Cc1cccc2c(C(=O)O)cc(Cl)nc12`, the result in assay [1] was inactive. Also, the Potency result in assay [3] and in assay [4] was “inactive” throughout.
Take `O=C(Nc1nc(-c2ccccc2)cs1)c1ccccc1-n1cnnn1`: the Potency entry in assay [2] and in assay [4] was “inactive” throughout.
In the case of `O=C(Nc1ccc(S(=O)(=O)Nc2nc(-c3ccccc3)cs2)cc1)c1ccc2ccccc2c1`, the call in assay [1] was inactive. Also, the Potency in assay [3] is 2.43 µM (active). Further, the Potency result in assay [4] is “inactive”.
`COc1ccc(C(=O)Nc2nc(-c3ccccc3)cs2)cc1NS(=O)(=O)c1ccc(C)cc1`: the Potency entry in assay [2] and in assay [4] was “inactive” in each case. In addition, the Potency in assay [3] is 3.06 µM (active).
Take `Cc1ccc(-c2cc(C(=O)Nc3ccc(-n4cncn4)cc3)c3ccccc3n2)cc1C`: the Potency entry in assay [2] and in assay [4] was “inactive” throughout. Besides, the Potency in assay [3] is 7.69 µM (active).
`Cc1ccc(-c2cc(C(=O)Nc3ccc(C(=O)O)cc3)c3ccccc3n2)cc1C`: in assay [1], the result was inactive. The Potency in assay [3] is 21.7 µM (active). Further, in assay [4], the Potency entry is “inactive”.
With `Cc1ccc(S(=O)(=O)Nc2cncc(C(=O)Nc3nc(-c4ccccc4)cs3)c2)cc1`, the Potency entry in assay [2] and in assay [4] was “inactive” each time. Besides, the Potency in assay [3] is 6.85 µM (active).
As for `Clc1nc(CN2CCOCC2)nc2sc3c(c12)CCCC3`, in assay [1], the call was inactive. For the same molecule, the Potency entry in assay [3] and in assay [4] was “inactive” in each case.
As to `Cc1ccc(-c2cc(C(=O)Nc3ncco3)c3ccccc3n2)cc1C`, the Potency was 1.32 µM (active) in assay [2] and 3.06 µM (active) in assay [3]. For the same molecule, in assay [4], the Potency result is “inactive”.
